Source: PubChem
The entries come from a sample that favours hits as a whole.
CHX counter = Cycloheximide Counterscreen for Small Molecule Inhibitors of Shiga Toxin. cell reporter, cycloheximide protein synthesis inhibition counterscreen. max response, %. 300,000 compounds, 12% hits; in the data active means max response mostly above about 13%, no sharp cut-off; inactive means mostly below about 14%; further: read at 38.3 µM for the half of the compounds with a filed dose; 0% is about no effect
Giardia FBPA inh = qHTS Assay for Inhibitors of Fructose-1,6-bisphosphate Aldolase from Giardia Lamblia; purified Giardia FBPA; AID 2451, 2010; 290,000 compounds, 0.71% hits; Potency, µM (titrated, usually from 59.6 µM), inactives show at the highest dose activity, negative = inhibition, most hits filed as inhibitors; A8B2U2; further: potency means the concentration at half of the fitted maximal effect; on the % scale 0 is the no-effect control and ±100 the full control effect; nearly all actives have a fitted effect of over 55% in size
Target sequence (A8B2U2 whole entry, looked up): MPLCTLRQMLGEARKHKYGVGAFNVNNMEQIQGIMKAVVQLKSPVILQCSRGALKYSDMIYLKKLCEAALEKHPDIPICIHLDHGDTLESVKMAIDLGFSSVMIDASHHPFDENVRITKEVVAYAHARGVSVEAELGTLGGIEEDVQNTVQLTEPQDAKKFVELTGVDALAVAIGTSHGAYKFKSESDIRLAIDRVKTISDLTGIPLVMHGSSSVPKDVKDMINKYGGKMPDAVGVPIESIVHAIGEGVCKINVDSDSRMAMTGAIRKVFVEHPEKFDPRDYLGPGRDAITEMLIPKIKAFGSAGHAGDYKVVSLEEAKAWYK
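40 nM FBPA preincubated 10 min at RT with compound (up to 57.5 uM final), then substrate plus GAPDH/TPI/NAD/arsenate coupling and diaphorase/resazurin added. Fluorescence read after 20 min at RT, 525/598 nm.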
Shiga inhibitor = A qHTS for Small Molecule Inhibitors of Shiga Toxin; Vero cells, Shiga toxin protein synthesis inhibition reporter; inhibition, % at 38.7 µM; 290,000 compounds, 9.2% hits; AID 2315, 2010; in the data active means inhibition mostly above about 28%, no sharp cut-off; inactive means mostly below about 43%; further: 0% is about no effect
Sm TGR block = qHTS Assay for the Inhibitors of Schistosoma Mansoni Peroxiredoxins | Potency, µM (titrated, usually from 114 µM), without a hit: top-dose activity change, negative = inhibition, usual class: inhibitors | purified TGR, DTNB reduction, TNB absorbance 405 nm | Schistosoma mansoni thioredoxin glutathione reductase (TGR), Q962Y6 | 360,000 compounds, 3% hits | AID 485364, 2010; further: potency means the concentration at half of the fitted maximal effect; on the % scale 0 is the no-effect control and ±100 the full control effect; nearly all actives have a fitted effect of over 60% in size
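Kinetic colorimetric format: TGR-catalysed, NADPH-driven DTNB reduction monitored via TNB absorbance. Enzyme dispensed at 20 nM; compound exposure 15 min at room temperature before reaction start.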
LmPK inhibitor = qHTS Assay for Inhibitors of Leishmania Mexicana Pyruvate Kinase (LmPK); 290,000 compounds, 0.37% hits; AID 1721, 2009; purified LmPK, Kinase-Glo ATP luminescence, 1 h; Q27686; Potency, µM (top dose mostly 57.5 µM), inactives show at the top dose activity change, negative = inhibition, hits mostly inhibitors; further: potency means the concentration at half of the fitted maximal effect; on the % scale 0 is the no-effect control and ±100 the full control effect
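Pyruvate kinase activity monitored as ATP production (luciferase luminescence). Conditions: 0.1 nM enzyme, 0.5 mM PEP, 0.1 mM ADP, 1 h, RT; normalized against uninhibited and no-enzyme wells.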
Tb PYK inh = qHTS of Trypanosoma Brucei Inhibitors | TbPYK enzyme, Kinase-Glo Plus ATP luminescence, 45 min | AID 624173, 2012 | Potency, µM (highest dose often 76.8 µM), for inactives: top-dose activity, negative = inhibition, actives largely listed as inhibitors | 410,000 compounds, 0.12% hits | pyruvate kinase (Trypanosoma brucei), Q57TT1; further: potency means the concentration at half of the fitted maximal effect; on the % scale 0 is the no-effect control and ±100 the full control effect; nearly all actives have a fitted effect of over 50% in size
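Luminescent Kinase-Glo Plus end-point after 45 min room-temperature reaction of T. brucei pyruvate kinase started with 130 uM ADP (final). Buffer TEA 50 mM pH 7.2 with KCl, MgCl2, BSA, Tween-20; titration-based qHTS with fitted concentration-effect curves.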
An asterisk follows results filed as active. Unless noted, the call rests on the fitted dose curve; in most records, active means well fitted curve in the direction sought with a large enough effect; inconclusive means small, poorly fitted or top-dose-only effect, or another doubt; inactive means no such curve, though single readings can be large; an effect the other way counts as inactive or inconclusive.

What do the screens show for `Cc1ccc(NCc2ccc(O)c3ncccc23)cc1`?
CHX counter: 16.1*; Giardia FBPA inh: inconclusive; Shiga inhibitor: 17.8; Sm TGR block: inconclusive; LmPK inhibitor: 10.9%; Tb PYK inh: 0.7%

What do the screens show for `c1csc(CNc2ccnc(-c3ccoc3)n2)c1`?
Giardia FBPA inh: -10.0%

Results for C=CCOc1ccc(CNc2nccs2)cc1 ?
CHX counter: 22.3*; Giardia FBPA inh: 0.4%; Shiga inhibitor: 55.0*; Sm TGR block: -12.2%; LmPK inhibitor: -2.8%; Tb PYK inh: 0.9%

What do the screens show for `CCCCCN=Cc1c(C)[nH]n(-c2nc3ccccc3s2)c1=O`?
CHX counter: 16.4*; Giardia FBPA inh: 11.4%; Shiga inhibitor: 9.0; Sm TGR block: 0.0%; LmPK inhibitor: -11.3%; Tb PYK inh: 5.3%

Results for CCn1c(-c2cc(Cl)ccc2OC)n[nH]c1=S ?
CHX counter: -0.9; Giardia FBPA inh: -3.1%; Shiga inhibitor: -7.5; Sm TGR block: 0.0%; LmPK inhibitor: inconclusive; Tb PYK inh: 11.2µM*

What do the screens show for `COc1cccc(-c2csc(NC3OC(=O)c4c3ccc(OC)c4OC)n2)c1` (configuration not stated)?
CHX counter: 46.1*; Giardia FBPA inh: 0.2%; Shiga inhibitor: 41.5; Sm TGR block: 39.8µM*; LmPK inhibitor: 4.4%; Tb PYK inh: -4.8%

How did CC(=O)c1ccc(OCc2cc(C(=O)N(C)CCOc3ccc(C)cc3)no2)cc1 do in these assays?
CHX counter: 47.3*; Shiga inhibitor: 81.1*; Sm TGR block: 4.4%; LmPK inhibitor: -6.8%; Tb PYK inh: -2.8%

Results for Cc1ccc(-c2nc(Nc3cccc(C)c3)sc2CC(=O)O)cc1 ?
CHX counter: 27.4*; Giardia FBPA inh: inconclusive; Shiga inhibitor: 54.9*; Sm TGR block: inconclusive; LmPK inhibitor: -4.5%; Tb PYK inh: -18.6%

What do the screens show for `CCn1c2ccccc2c2cc(NC(=O)COC(=O)c3ccc(NC(=O)CC#N)cc3)ccc21`?
Sm TGR block: 0.9%; Tb PYK inh: 0.3%

What do the screens show for `CS(=O)(=O)c1cnc2c(-c3ccsc3)cnn2c1N`?
CHX counter: 37.8*; Giardia FBPA inh: -4.1%; Shiga inhibitor: 66.5*; Sm TGR block: 6.7%; LmPK inhibitor: -1.2%; Tb PYK inh: -12.6%

Results for COC(CNC(=S)Nc1ccc([N+](=O)[O-])cc1)OC ?
CHX counter: 14.1*; Giardia FBPA inh: 0.0%; Shiga inhibitor: active; Sm TGR block: inconclusive; LmPK inhibitor: 1.4%; Tb PYK inh: -9.9%

How did O=C(NCCNCCO)C1(C(F)(F)F)CC(CCc2ccccc2)CCCO1 (configuration not stated) do in these assays?
CHX counter: -2.8; Giardia FBPA inh: 9.7%; Shiga inhibitor: -3.3

Results for CCOC(=O)CC1CCCCN1C(=O)c1ccc2oc(CCc3ccccc3)nc2c1 (configuration not stated) ?
CHX counter: 17.1*; Giardia FBPA inh: 4.5%; Shiga inhibitor: 34.4*; Sm TGR block: -4.7%; LmPK inhibitor: 11.0%; Tb PYK inh: -6.1%

Results for CCCc1cc(-c2n[nH]c(=S)n2-c2cccc(C)c2)cs1 ?
CHX counter: 6.7; Giardia FBPA inh: -1.0%; Shiga inhibitor: -3.1; LmPK inhibitor: inconclusive; Tb PYK inh: inconclusive

How did CCC1=NN(C(=O)c2ccccc2O)C(O)(c2ccccc2)C1 (configuration not stated) do in these assays?
CHX counter: 31.0*; Giardia FBPA inh: 16.6%; Shiga inhibitor: 77.3*; Sm TGR block: 5.3%; LmPK inhibitor: 14.7%; Tb PYK inh: 2.9%

How did Cc1ccc(NC(=O)Cc2ccc(-c3ccccc3)cc2)nc1 do in these assays?
CHX counter: -2.6; Giardia FBPA inh: 3.0%; Shiga inhibitor: 50.2; Sm TGR block: -19.4%; LmPK inhibitor: -1.6%; Tb PYK inh: -1.5%

Results for O=C(c1cc(-c2ccco2)nc2ccccc12)N1CCCC(C(F)(F)F)C1 (configuration not stated) ?
Sm TGR block: 35.5µM*; Tb PYK inh: 0.6%

How did Cc1cc(/C=N/NC(=O)c2ccsc2)c(C)n1-c1cnccn1 do in these assays?
CHX counter: 42.1*; Giardia FBPA inh: -11.5%; Shiga inhibitor: 86.6*; LmPK inhibitor: -1.5%; Tb PYK inh: -7.4%

Results for COc1ccc2oc(C(=O)OC/C(O)=C(\C#N)c3nc4ccccc4[nH]3)c(C)c2c1 ?
CHX counter: 1.7; Giardia FBPA inh: -21.1%; Shiga inhibitor: 3.1; Sm TGR block: 0.2%; LmPK inhibitor: -5.3%; Tb PYK inh: -1.5%

What do the screens show for `CSc1nncc(-c2ccc(F)cc2)n1`?
CHX counter: 14.1*; Giardia FBPA inh: 5.7%; Shiga inhibitor: 24.2; Sm TGR block: 4.4%; LmPK inhibitor: -8.8%; Tb PYK inh: 0.9%

How did COC(=O)CC1Oc2ccccc2-n2cc(-c3ccc(Cl)cc3)nc21 (configuration not stated) do in these assays?
Sm TGR block: 2.6%; Tb PYK inh: -6.4%

Results for O=C(c1ccccc1)n1ccc(-c2cnc(-c3ccccc3)s2)n1 ?
CHX counter: 39.9*; Giardia FBPA inh: 3.7%; Shiga inhibitor: 97.3*; Sm TGR block: -3.1%; LmPK inhibitor: 1.5%; Tb PYK inh: -7.7%

What do the screens show for `CCc1cccc(NC(=O)Cn2c(C(=O)OC)cc3occc32)c1`?
Sm TGR block: -22.7%; Tb PYK inh: -2.9%

How did COc1ccc(Oc2nccc(OC)c2C#N)cc1 do in these assays?
CHX counter: 19.6*; Giardia FBPA inh: -4.8%; Shiga inhibitor: 7.5; Sm TGR block: -1.4%; LmPK inhibitor: -2.9%; Tb PYK inh: 1.0%

How did CCCc1nnc(NC(=O)CCC(=O)N2CCC(C)CC2)s1 do in these assays?
CHX counter: -1.2; Shiga inhibitor: -0.8; Sm TGR block: 2.4%; LmPK inhibitor: -0.2%; Tb PYK inh: 21.3%

What do the screens show for `CCn1cc(Cl)c(C(=O)NNC(=O)CCn2ccc([N+](=O)[O-])n2)n1`?
CHX counter: -3.6; Shiga inhibitor: -4.8; Sm TGR block: 1.7%; LmPK inhibitor: 2.8%; Tb PYK inh: -6.5%

How did CO/N=C(/C(=O)N[C@@H]1C(=O)N2C(C(=O)OC(C)OC(C)=O)=C(COC(N)=O)CS[C@H]12)c1ccco1 (some centres not stated) do in these assays?
Tb PYK inh: 0.0%

What do the screens show for `CC(=O)N=c1sc2nc3ccccc3nc2n1N(C(C)=O)C(C)=O`?
CHX counter: 13.8; Giardia FBPA inh: inconclusive; Shiga inhibitor: 13.8; Sm TGR block: 50.1µM*; LmPK inhibitor: -1.7%; Tb PYK inh: -28.1%

How did CCOC(=O)c1[nH]c2ccccc2c1NC(=O)c1ccc(S(=O)(=O)N(C)C)cc1 do in these assays?
CHX counter: -3.7; Giardia FBPA inh: -3.9%; Shiga inhibitor: -19.8; Sm TGR block: 0.0%; LmPK inhibitor: 1.6%; Tb PYK inh: -1.6%
